Assay outcomes (PubChem)
Epigenetic reg: derepresses silenced GFP reporter in murine cells | murine LDR cells, GFP reporter derepression, 30 h | Potency, µM (doses to about 53.9 µM), without a hit: at the highest dose GFP activation, actives largely listed as activators | actives 0.2% (n = 280,000) | AID 1865; further: % of control where 0% means no effect; nearly all actives have a fitted effect of over 60% in size
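Derepression of a silenced CMV-GFP reporter in murine LDR cells is scored by enumerating GFP-positive cells with a laser-scanning microplate cytometer after 30 hours of treatment at 37 C.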
NPSR antag: blocks cAMP signaling of the human neuropeptide S receptor | CHO-NPSR cells, cAMP TR-FRET, antagonist mode | Potency, µM (series often up to 38.3 µM), for the others: at the top dose activity change, negative = inhibition, most hits filed as inhibitors | actives 1% (n = 220,000) | AID 1461; further: on the % scale 0 is the no-effect control and ±100 the full control effect; nearly all actives have a fitted effect of over 50% in size
IMPase Li cell: cell-permeable IMPase inhibitors with lithium potentiation. AID 1457. Potency, µM (top dose mostly 59.4 µM), without a hit: top-dose activity, negative = IMPase inhibition, actives largely listed as inhibitors. actives 0.35% (n = 210,000). CHO-M1 cells, IP1 TR-FRET (IP-One), carbachol + lithium;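 further: IP1 builds up when IMPase is blocked and the TR-FRET signal falls; plate controls were basal vehicle for no effect and high inhibitor control for full effect; nearly all actives have a fitted effect of over 50% in size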
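CHO cells stably expressing M1 receptor (2000/well) were cultured 16–30 h, then exposed to compounds with a small lithium addition for 30 min at 37C. IP1 was measured by TR-FRET competition; AC50 from Hill fits.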
GCN5L2 inh: blocks human GCN5L2 histone acetyltransferase; Q92830; GCN5L2 HAT assay, ThioGlo1 CoA-SH fluorescence; Potency, µM (titrated, usually from 58.9 µM), for inactives: at the highest dose activity change, negative = inhibition, most hits filed as inhibitors; actives 0.21% (n = 390,000); AID 504327; further: on the % scale 0 is the no-effect control and ±100 the full control effect
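ThioGlo1-coupled HAT assay: 20nM GCN5L2, 70uM acetyl-CoA, 75uM H3(1-25) peptide, pH 7.5. Fluorescence read at 340/540nm at start and after 20 min at room temperature.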
Sfp PPTase inh: Sfp phosphopantetheinyl transferase inhibition | Q9F4F7 | Biochemical Sfp PPTase activity, qHTS | Potency, µM, without a hit: largest response in the series, negative = inhibition, hits mostly inhibitors | actives 3.5% (n = 310,000);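 further: the enzyme is Sfp with the accession as filed and its product quenches rhodamine fluorescence; 0% = enzyme reaction without inhibitor and -100% = no enzyme wells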
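Fluorescence-quenching assay: 15 nM Sfp-PPTase preincubated 15 min at room temperature with compound, then 5 uM rhodamine-CoA and 12.5 uM BHQ-2-labelled YbbR peptide added. Fluorescence (ex 525/em 598 nm) read at start and after 30 min; difference gives rate.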
KDM4E inh: inhibitors of human JMJD2E histone demethylase; AID 2147; Potency, µM (series often up to 57.1 µM), without a hit: top-dose activity change, negative = inhibition, hits mostly inhibitors; B2RXH2; JMJD2E catalytic domain, FDH-coupled NADH fluorescence (FDH is formaldehyde dehydrogenase); actives 1.6% (n = 230,000); active means well fitted inhibition curve with a large enough effect, not every such curve was filed as active; inconclusive means small, poorly fitted or top-dose-only effect, or another doubt; inactive means no such curve, though single readings can be large or run the other way;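 further: 0% = wells with enzyme and -100% = buffer wells without enzyme; nearly all actives have a fitted effect of over 50% in size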
Target sequence (B2RXH2 1-337 limits assumed): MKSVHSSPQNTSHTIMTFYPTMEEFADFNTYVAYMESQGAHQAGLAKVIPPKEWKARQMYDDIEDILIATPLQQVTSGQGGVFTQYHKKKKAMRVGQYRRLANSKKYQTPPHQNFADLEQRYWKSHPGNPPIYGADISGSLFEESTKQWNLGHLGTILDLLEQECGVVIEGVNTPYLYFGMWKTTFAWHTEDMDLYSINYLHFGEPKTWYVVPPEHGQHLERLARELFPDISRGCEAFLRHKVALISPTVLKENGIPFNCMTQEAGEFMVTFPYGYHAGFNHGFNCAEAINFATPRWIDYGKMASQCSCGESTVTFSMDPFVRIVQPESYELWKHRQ
An asterisk follows results filed as active; ? = inconclusive; · = no result shown; ! = not active in a repeat; [ ] = remark or other dose. Compounds with a hit are over-represented: about 3.6% of the library has one in this group of screens. Unless noted, the call rests on the fitted dose curve; in most records, active means well fitted curve in the direction sought with a large enough effect; inconclusive means small, poorly fitted or top-dose-only effect, or another doubt; inactive means no such curve, though single readings can be large; an effect the other way counts as inactive or inconclusive. Potency means the concentration at half of the fitted maximal effect.

SMILES	Epigenetic reg	NPSR antag	IMPase Li cell	GCN5L2 inh	Sfp PPTase inh	KDM4E inh
Cc1cc[n+](-c2[nH]c(=O)sc2/C=N/N=C(\[O-])c2ccccc2)cc1	0%	19%	·	-6%	?	?
CC(=O)C1=C(C)NC2(O)c3ccccc3C(=O)C12O (centres undefined)	2%	12%	-3%	-4%	-1%	2%
N#CCCCS(=O)(=O)c1nnnn1-c1ccc(Br)cc1	1%	·	14%	·	1%	0%
COc1ccc(C(=O)CC2SC(N)=NC2=O)cc1 (centres undefined)	-1%	14%	·	-28%	-12%	-2%
c1cncc(CNc2nc(-c3cccnc3)nc3ccccc23)c1	·	·	15%	-5%	13%	·
Cc1cc(N2C(=O)C(O)=C(C(=O)c3ccco3)C2c2cccc(Cl)c2)no1 (centres undefined)	·	·	·	-20%	-13%	·
Cc1ccccc1N(C)S(=O)(=O)c1nnc(NC(=O)C(C)C)s1	22µM*	·	·	3%	·	·
COc1cnn(-c2ccccc2)c(=O)c1SCc1ccc(Cl)cc1Cl	0%	?	14%[38.3 µM]	27%	?	-3%
CCNC(=S)NS(=O)(=O)c1ccc(CC)cc1	-1%	3%[46.1 µM]	4%[38.3 µM]	-3%	-27%	-2%
CCOC(=O)N1CCC(NC(=O)C2CCN(C(=O)c3cc4oc(C)cc4n3Cc3c(F)cccc3Cl)CC2)CC1	0%	-51%	15%	-2%	20µM*	4%
CN(C)C(=O)c1ccc(-c2ccc3ncnc(NCCN4CCOCC4)c3c2)cc1	·	·	11%	-8%	15%	·
CCNc1nc(-c2cc(C)n(Cc3ccco3)c2C)cs1	-1%	-20%	5%	-3%	22µM*	5%
CCCCCCC1(C)NC(=S)N(c2ccccc2)N1 (centres undefined)	-5%	-20%	3%	?	?	?
COC(=O)CCC(=O)OC1(C)C(=O)C=C2C=C(C3CC3)N(CCCCO)C=C2C1=O (centres undefined)	2%	13%	8%	-12%	2%	20µM*!
O=C(NCc1ccco1)c1cc2ccc(O)cc2oc1=O	-1%	-25%[46.1 µM]	?	?	28µM*	?
COc1ccc2c(c1)CC/C(=C\c1ccc(C)o1)C2=O	?	-6%	·	-10%	45µM*	?
Cc1ccc(/C=c2\sc3n(c2=O)CN(c2cccc(Br)c2)CN=3)o1	0%	-20%[46.1 µM]	3%[38.3 µM]	2%	20µM*	-21%
Cc1nc2scc(-c3cccs3)c2c(=O)[nH]1	-1%	4%[46.1 µM]	24%[38.3 µM]	-4%	45µM*	-14%
CC(=O)O[C@@]1(C(C)=O)CCC2C3C=C(Cl)C4=CC(=O)CC[C@]4(C)C3CC[C@]21C (some centres undefined)	7%	·	12%	-10%	-10%	-2%
CCOc1ccc(-n2nc(CO)c(C(=O)NCC(c3ccccc3)c3ccccc3)n2)cc1	-2%	·	·	-4%	·	·
COc1ccccc1NC(=O)CCn1c(=O)oc2cc(Cl)ccc21	0%	·	·	-3%	·	·
CN1CCN(/N=C/c2nc(-c3ccccc3Cl)n3ccccc23)CC1	0%	-27%[46.1 µM]	9%	4%	14%	-29%
CCc1ccccc1NC(=S)Nn1cnnc1	·	·	·	-5%	35µM*	·
Cc1ccc(Oc2nc(CN3CCOCC3)nc3sc4c(c23)CCC(C)C4)cc1C (centres undefined)	0%	-55%	15%	-7%	40µM*	-3%
Cc1cc2nc3[nH]c4c(Cl)cc(Cl)cc4c3nc2cc1C	·	·	-3%	·	·	·
CN1CCN(NC(=S)Nc2ccc(OC(F)F)cc2)CC1	0%	9%	-1%	-3%	56µM*	5%
Cc1ccc(-c2nc(N)s[n+]2-c2ccccc2)cc1	0%	?	11%	6.3µM*	?	1%
COc1ccc(/C=C2\CCc3ccccc3C2=O)cc1Cn1cccn1	-3%	?	17%[38.3 µM]	18µM*	-24%	-3%
